# Results from the supplement of paper PMC4962491.
# ± gives the standard deviation of the averaged measurements.
# System: FaDu
# Test: mitochondrial oxygen consumption rate normalised to cell number, Z score vs plate DMSO wells; higher = higher oxygen consumption (negative = OCR reduction)
# Settings: treatment time 24 h, assay medium: 5 mM glucose, 5 mM pyruvate, 4 mM glutamine
# Protocol: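 Secondary screen: FaDu cells were incubated 24 h with the top 130 primary hits at 0.08, 0.4, 2 or 10 uM. Mitochondrial-specific OCR (basal minus antimycin A) was measured on a Seahorse XF96 in medium with 5 mM glucose, 5 mM pyruvate and 4 mM glutamine and normalised to Hoechst cell number. OCR score = (OCR - mean of plate DMSO wells) / SD of plate DMSO wells. Three repeats.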
# 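Note: compound exposure in DMEM (4 mM L-glutamine, 5 mM glucose), antimycin A injected at 2 µM after the basal reading and its residual OCR subtracted from basal.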
structure (smiles),measurement,setting,value
O=c1[nH]c2ccccc2n1C1CCN(CCCC(c2ccc(F)cc2)c2ccc(F)cc2)CC1,mitochondrial oxygen consumption rate normalised,0.08 µM,0.0686 ± 1.5
same,mitochondrial oxygen consumption rate normalised,0.4 µM,0.719 ± 0.8
same,mitochondrial oxygen consumption rate normalised,2 µM,-0.247 ± 1
same,mitochondrial oxygen consumption rate normalised,10 µM,-2.41 ± 0.47
COc1ccc(Cc2nccc3cc(OC)c(OC)cc23)cc1OC,mitochondrial oxygen consumption rate normalised,0.08 µM,0.452 ± 1
same,mitochondrial oxygen consumption rate normalised,0.4 µM,1.06 ± 1.4
same,mitochondrial oxygen consumption rate normalised,2 µM,0.739 ± 0.59
same,mitochondrial oxygen consumption rate normalised,10 µM,-0.208 ± 3.2
CC(=O)Oc1ccc(Cl)c2cccnc12,mitochondrial oxygen consumption rate normalised,0.08 µM,1.68 ± 0.74
same,mitochondrial oxygen consumption rate normalised,0.4 µM,1.4 ± 1.5
same,mitochondrial oxygen consumption rate normalised,2 µM,1.41 ± 0.58
same,mitochondrial oxygen consumption rate normalised,10 µM,-4.99 ± 1.8
S=C=NCc1ccccc1,mitochondrial oxygen consumption rate normalised,0.08 µM,0.549 ± 1.3
same,mitochondrial oxygen consumption rate normalised,0.4 µM,1.06 ± 1.3
same,mitochondrial oxygen consumption rate normalised,2 µM,0.157 ± 2.2
CC[C@H]1CN2CCc3cc(OC)c(OC)cc3[C@@H]2C[C@@H]1C[C@H]1NCCc2cc(OC)c(OC)cc21,mitochondrial oxygen consumption rate normalised,0.08 µM,-2.43 ± 0.17
same,mitochondrial oxygen consumption rate normalised,0.4 µM,-3.08 ± 0.73
same,mitochondrial oxygen consumption rate normalised,2 µM,-9.68 ± 0.42
same,mitochondrial oxygen consumption rate normalised,10 µM,-11.8 ± 0.41
CC(C)[N+](C)(CCC(C(N)=O)(c1ccccc1)c1ccccc1)C(C)C,mitochondrial oxygen consumption rate normalised,0.08 µM,-0.746 ± 1.7
same,mitochondrial oxygen consumption rate normalised,0.4 µM,0.934 ± 0.43
same,mitochondrial oxygen consumption rate normalised,2 µM,0.355 ± 1.3
same,mitochondrial oxygen consumption rate normalised,10 µM,-0.361 ± 2
CCCCCCCCCCCCCCCC[n+]1ccccc1,mitochondrial oxygen consumption rate normalised,0.08 µM,-1.4 ± 1.2
same,mitochondrial oxygen consumption rate normalised,0.4 µM,-7.98 ± 1.3
same,mitochondrial oxygen consumption rate normalised,2 µM,-12.98 ± 0.12
COc1cc([C@@H]2c3cc4c(cc3[C@H](O)[C@H]3COC(=O)[C@H]23)OCO4)cc(OC)c1OC,mitochondrial oxygen consumption rate normalised,0.08 µM,-0.539 ± 1.6
same,mitochondrial oxygen consumption rate normalised,0.4 µM,-0.043 ± 0.98
same,mitochondrial oxygen consumption rate normalised,2 µM,0.427 ± 0.56
same,mitochondrial oxygen consumption rate normalised,10 µM,-0.617 ± 1.2
CCN1C[C@]2(COC)[C@H](O)C[C@H](OC)[C@@]34[C@@H]5C[C@@]6(O)[C@H](OC(=O)c7ccccc7)[C@@H]5[C@@](OC(C)=O)([C@@H]([C@H](OC)[C@H]23)[C@@H]14)[C@@H](O)[C@@H]6OC,mitochondrial oxygen consumption rate normalised,0.08 µM,-1.27 ± 0.64
same,mitochondrial oxygen consumption rate normalised,0.4 µM,0.916 ± 0.68
same,mitochondrial oxygen consumption rate normalised,2 µM,-0.205 ± 0.67
same,mitochondrial oxygen consumption rate normalised,10 µM,-1.19 ± 2.6
C=C1C[C@@H]2[C@H](CC[C@]3(C)C(=O)CC[C@@H]23)[C@@]2(C)C=CC(=O)C=C12,mitochondrial oxygen consumption rate normalised,0.08 µM,-0.364 ± 0.53
same,mitochondrial oxygen consumption rate normalised,0.4 µM,1.24 ± 0.73
same,mitochondrial oxygen consumption rate normalised,2 µM,-0.149 ± 1
same,mitochondrial oxygen consumption rate normalised,10 µM,0.548 ± 0.94
CC(=O)O[C@H]1C[C@H](O[C@H]2[C@@H](O)C[C@H](O[C@H]3[C@@H](O)C[C@H](O[C@H]4CC[C@@]5(C)[C@H](CC[C@@H]6[C@@H]5C[C@@H](O)[C@]5(C)[C@@H](C7=CC(=O)OC7)CC[C@]65O)C4)O[C@@H]3C)O[C@@H]2C)O[C@H](C)[C@H]1O[C@@H]1O[C@H](CO)[C@@H](O)[C@H](O)[C@H]1O,mitochondrial oxygen consumption rate normalised,0.08 µM,-0.88 ± 0.81
same,mitochondrial oxygen consumption rate normalised,0.4 µM,-3.22 ± 1.3
